# High-throughput results as filed in PubChem.
# NSD2 inh: blocks human NSD2 histone methyltransferase activity; 44,000 tested, 0.07% active; NSD2-SET H3K36me1 DELFIA fluorescence, biochemical; inhibition, % at 12.5 µM; O96028; in the data active = inhibition above about 54%, passing the limit was not always enough;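 also: inhibitors reduce the monomethyl H3K36 fluorescence signal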
# * = called active by the depositor; i = inactive. Many of the other results were omitted from the sample, so hits are more common in it than they were.
SMILES,NSD2 inh
C[C@@H]1CN([C@@H](C)CO)C(=O)Cc2cc(NC(=O)Cc3ccccc3)ccc2O[C@H]1CN(C)C(=O)Nc1ccccc1,-1
CN(C)CCOC(=O)COc1ccc(Cl)cc1,4
O=C(CCCCC(=O)N/N=C/c1nccs1)NO,-3
CC1(C)CC[C@]2(C(=O)O[C@@H]3O[C@H](CO)[C@@H](O)[C@H](O)[C@H]3O)CC[C@]3(C)C(=CCC4[C@@]5(C)C[C@@H](O)[C@H](O)[C@@](C)(CO)C5[C@H](O)C[C@]43C)C2C1 (stereo partly specified),17
CCOc1cc(/C=N/NC(=O)CCCCCCC(=O)Nc2ccccc2O)ccc1O,0
CC(C)NC(=O)Nc1ccc2c(c1)C(=O)N([C@H](C)CO)C[C@H](C)[C@@H](CN(C)S(=O)(=O)c1cccs1)O2,2
C[C@H]1CN([C@@H](C)CO)C(=O)c2cc(C#Cc3ccccn3)cnc2O[C@@H]1CN(C)C(=O)c1cnccn1,-4
C[C@@H]1CCCCO[C@@H](CN(C)S(=O)(=O)c2ccc(F)cc2)[C@H](C)CN([C@@H](C)CO)C(=O)c2cc(NS(=O)(=O)c3ccc(Cl)cc3)ccc2O1,-4
C[C@H]1CN([C@@H](C)CO)C(=O)c2cccc(NC(=O)C3CC3)c2O[C@H]1CN(C)C(=O)Nc1ccc(F)cc1,9
c1ccc2c(c1)CCCc1cc(NCCN3CCOCC3)nnc1-2,3
CC(C)NC(=O)Nc1ccc2c(c1)CC(=O)N([C@@H](C)CO)C[C@H](C)[C@@H](CN(C)S(C)(=O)=O)O2,0
C[C@H](O)C#Cc1ccc2c(c1)O[C@H](CN(C)CC1CCOCC1)[C@H](C)CN([C@H](C)CO)S2(=O)=O,4
O=C(NO)c1ccc(C(=O)N/N=C/c2ccc(O)c(O)c2O)cc1,61*
CNC[C@H]1Oc2cc(C#Cc3cccnc3)ccc2S(=O)(=O)N([C@H](C)CO)C[C@@H]1C,1
COc1cc(C2Oc3c(OC)cc(CCCO)cc3C2CO)ccc1O[C@H]1O[C@H](C)[C@@H](O)[C@H](O)[C@@H]1O (stereo partly specified),59*
Cc1ccc(NC2=CC(=O)c3sc(C)nc3C2=O)cc1,74*
CC1OC(O[C@H]2[C@@H](O)C[C@@]3(C)C([C@H](O)C[C@]4(C)C3CC=C3[C@@H]5CC(C)(C)CC[C@]5(C(=O)OC5OC(C)C(OC6OCC(OC7OCC(O)C(OC8OCC(O)C(O)C8O)C7O)C(O)C6O)C(O)C5O)CC[C@]34C)[C@]2(C)CO)C(O)C(OC2OC(CO)C(O)C(O)C2O)C1O (stereo partly specified),-4
CC/C(=C(/c1ccccc1)c1ccc(OCCN(C)C)cc1)c1ccccc1,58*
O=C(NO)c1cccc(C(=O)N/N=C/c2ccc(O)c3ccccc23)c1,-1
COC(=O)[C@@H](O)[C@H]1[C@@]2(C)C[C@]3(O)C4[C@@H](O[C@]56CC(=O)O[C@@H](c7ccoc7)[C@@]5(C)CCC([C@]46O)[C@]13C)[C@H]2O (stereo partly specified),76*
COCC#Cc1ccc2c(c1)O[C@@H](CN(C)Cc1cccnc1)[C@H](C)CN([C@@H](C)CO)S2(=O)=O,10
O=C(/C=C/c1ccc(O)cc1)O[C@@H]1CC(O)(C(=O)O)C[C@@H](OC(=O)/C=C/c2ccc(O)cc2)C1O (stereo partly specified),63*
Cc1cc(-c2ccc(N=Nc3cc(S(=O)(=O)O)c4ccccc4c3N)c(C)c2)ccc1N=Nc1cc(S(=O)(=O)O)c2ccccc2c1N,92*
O=C(O)c1c(O)cc(OC2OC(CO)C(O)C(O)C2O)cc1/C=C/c1ccccc1 (stereo unspecified),76*
C/C=C/c1ccc2c(c1)O[C@H](CN(C)C(=O)Cc1ccccc1)[C@H](C)CN([C@H](C)CO)S2(=O)=O,1
SMILES,NSD2 inh
CC(C)(C)N(CCO)C(=O)CN1C(=O)/C(=C/c2cccc(Br)c2)SC1=S,-6
O=C(NO)c1ccc(C(=O)N/N=C/c2ccc(F)cc2)cc1,4
CC(C)NC(=O)N(C)C[C@@H]1OCCCC[C@H](C)Oc2ccc(NC(=O)Nc3ccc(C(F)(F)F)cc3)cc2C(=O)N([C@@H](C)CO)C[C@@H]1C,5
O=C(NO)c1ccc(C(=O)N/N=C/c2cccc(O)c2O)cc1,3
C[C@@H]1O[C@@H](Oc2ccc(C3Oc4cc(O)cc(O)c4C(=O)C3O)cc2O)[C@H](O)[C@H](O)[C@H]1O (stereo partly specified),33
CC1(C)CC[C@]2(C(=O)O[C@@H]3O[C@H](CO)[C@@H](O)[C@H](O)[C@H]3O)CC[C@]3(C)C(=CCC4[C@@]5(C)C[C@@H](O)[C@H](O)C(C)(C)C5CC[C@]43C)C2[C@@H]1O (stereo partly specified),26
CCN(CC)c1ccc(/C=N/NC(=O)c2ccc(C(=O)NO)cc2)c(O)c1,11
C[C@@H]1CN([C@@H](C)CO)C(=O)c2cccc(NS(=O)(=O)c3ccc(Cl)cc3)c2O[C@H]1CN(C)Cc1ccccc1,-1
Cc1noc(C)c1S(=O)(=O)Nc1ccc2c(c1)C(=O)N([C@H](C)CO)C[C@@H](C)[C@@H](CN(C)Cc1ccc(Cl)c(Cl)c1)O2,-8
Cc1ccc(S(=O)(=O)Nc2ccc3c(c2)C(=O)N([C@@H](C)CO)C[C@H](C)[C@@H](CN(C)C(=O)c2ccncc2)OCCCC[C@H](C)O3)cc1,0
C[C@H]1CN([C@@H](C)CO)S(=O)(=O)c2ccc(C#CC3(O)CCCC3)cc2O[C@H]1CN(C)C(=O)Nc1ccccc1,-2
C[C@@H]1CN([C@H](C)CO)S(=O)(=O)c2ccc(C#Cc3cccc(F)c3)cc2O[C@H]1CN(C)S(=O)(=O)c1ccccc1F,-1
